Laboratory results reported in PubChem BioAssay (Tox21).
Values joined by “and” are separate entries in the source; they are usually repeats but may differ in a detail not shown here. Equal entries are not always repeated. Results filed as inconclusive are left out. The source holds several records for some structures; these can differ, active in one and inactive in another. Active and inactive are the calls of the source. Unless noted, calls follow the shape of the dose curve; as a rule, active = well fitted curve in the direction sought with a large enough effect in the repeat runs; inconclusive = weak or mixed curves; inactive = no such curve, though single readings can be large; an effect the other way counts as inactive or inconclusive.

Key:
[1] = qHTS assay for small molecules that induce genotoxicity in human embryonic kidney cells expressing luciferase-tagged ATAD5 (AID 651632); conditions: HEK293T ATAD5-luciferase induction, 16 h; series mostly up to 83.3 µM; also: nearly all actives have a fitted effect of over 15% in size
How it was run: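 Test compounds were delivered by pin tool onto HEK293T reporter cells (2,000/well) expressing ATAD5 fused to luciferase. After 16 hr at 37C, 5% CO2, Amplite was added for 30 min at room temperature and luminescence was measured.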

[2] = qHTS assay for small molecule disruptors of the mitochondrial membrane potential - cell viability (AID 720634; calls by dose curve; also: nearly all actives have a fitted effect of over 20% in size; also: potency is read from the fitted curve at half-maximal effect); conditions: HepG2 viability, ATP luminescence (CellTiter-Glo), 1 h; series mostly up to 83.2 µM
How it was run: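 Same-well counter-screen: following the MMP dye addition, CellTiter-Glo was added to 1 hr compound-treated HepG2 cells and luminescence read after 30 min at room temperature.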

[3] = qHTS assay for small molecule disruptors of the mitochondrial membrane potential (AID 720635); conditions: HepG2 mitochondrial membrane potential, Mito-MPS dye ratio; series mostly up to 83.2 µM; also: potency is read from the fitted curve at half-maximal effect
How it was run: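 HepG2 cells exposed to compound 1 hr at 37C, then Mito-MPS dye 30 min. Ratio read of aggregate (540/590 nm) versus monomer (490/535 nm) fluorescence.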

[4] = qHTS assay to test for compound auto fluorescence at 590 nm (red) in HepG2 cells (AID 720674); conditions: HepG2 autofluorescence, red 540/590 nm, 1 h; series mostly up to 91.3 µM
How it was run: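 HepG2 cells, 2,000 per well in MEM with 10% FBS, attached overnight at 37 C, then got 23 nL compound or DMSO. After 1 hr at 37 C, 5% CO2, red fluorescence was read at 540/590 nm against Rose Bengal sodium as reference.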

[5] = qHTS assay to test for compound auto fluorescence at 535 nm (green) in HepG2 cells (AID 720675); conditions: green autofluorescence 485/535 nm, 1 h; series mostly up to 91.3 µM
[6] = qHTS assay to test for compound auto fluorescence at 460 nm (blue) in HEK293 cells (AID 720678); conditions: blue autofluorescence 405/460 nm; series mostly up to 91.3 µM
How it was run: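 Intrinsic compound fluorescence is recorded in live HEK293 cultures after overnight incubation at 37C, 5% CO2, using excitation 405 nm and emission 460 nm. Values are referenced to triamterene.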

[7] = qHTS assay to test for compound auto fluorescence at 590 nm (red) in HEK293 cells (AID 720679); conditions: red autofluorescence 540/590 nm; series mostly up to 91.3 µM
How it was run: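 Red autofluorescence, HEK293 cells: 2,000 cells/well; attach 4-5 hr 37C; add 23 nL cpd or DMSO; incubate o/n 37C 5% CO2; read Ex540/Em590; Rose Bengal sodium reference.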

[8] = qHTS assay to test for compound auto fluorescence at 535 nm (green) in HEK293 cells (AID 720680); conditions: green autofluorescence 485/535 nm; series mostly up to 91.3 µM
[9] = qHTS assay to test for compound auto fluorescence at 460 nm (blue) in HEK293 cell free culture (AID 720681); conditions: cell-free medium, autofluorescence 405/460 nm (blue); series mostly up to 91.3 µM
How it was run: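 Compounds were added to cell-free DMEM with 10% FBS and fluorescence read directly. The blue channel used 405 nm excitation and 460 nm emission, with triamterene as the reference fluorophore.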

[10] = qHTS assay to test for compound auto fluorescence at 535 nm (green) in HEK293 cell free culture (AID 720682); conditions: cell-free medium, green autofluorescence 485/535 nm, stronger effect = higher value; series mostly up to 91.3 µM
How it was run: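 Intrinsic compound fluorescence is measured in culture medium containing 10% FBS, with excitation at 485 nm and detection at 535 nm, referenced to fluorescein.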

[11] = qHTS assay to test for compound auto fluorescence at 590 nm (red) in HEK293 cell free culture (AID 720683); conditions: cell-free medium autofluorescence, Ex540/Em590 red; series mostly up to 91.3 µM
How it was run: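 Cell-free wells of DMEM with 10% FBS received compound, and intrinsic fluorescence was read at excitation/emission 540/590 nm. Values expressed as equivalence to Rose Bengal sodium.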

[12] = qHTS assay to test for compound auto fluorescence at 590 nm (red) in HepG2 cell free culture (AID 720684); conditions: cell-free medium autofluorescence, red 540/590 nm; series mostly up to 91.3 µM
How it was run: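 Rose Bengal sodium served as the reference for red signal. Test compounds were dispensed into serum-containing MEM (10% FBS) without cells, and plates were read at 540/590 nm.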

[13] = qHTS assay to test for compound auto fluorescence at 535 nm (green) in HepG2 cell free culture (AID 720686); conditions: Cell-free medium, green autofluorescence 485/535 nm; series mostly up to 91.3 µM
[14] = qHTS assay to test for compound auto fluorescence at 460 nm (blue) in HepG2 cells (AID 720687); conditions: autofluorescence 405/460 nm, 1 h; series mostly up to 91.3 µM
How it was run: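 HepG2 cells in MEM with 10% FBS, attached overnight at 37 C, were exposed to compound or DMSO for 1 hr at 37 C, 5% CO2. Blue fluorescence was read at 405/460 nm, with triamterene as reference fluorophore.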

[15] = molecular target: Glucocorticoid receptor (Homo sapiens) (UniProt P04150); assay: qHTS assay to identify small molecule agonists of the glucocorticoid receptor (GR) signaling pathway (AID 720691; active = well fitted activation curve with a large enough effect in the signal ratio in the repeat runs, not every such curve was filed as active; the % refers to the signal ratio); conditions: GR-bla HeLa, beta-lactamase reporter ratio, 18 h; series mostly up to 62.4 µM
Chain of Glucocorticoid receptor (Homo sapiens) (P04150 whole entry, looked up): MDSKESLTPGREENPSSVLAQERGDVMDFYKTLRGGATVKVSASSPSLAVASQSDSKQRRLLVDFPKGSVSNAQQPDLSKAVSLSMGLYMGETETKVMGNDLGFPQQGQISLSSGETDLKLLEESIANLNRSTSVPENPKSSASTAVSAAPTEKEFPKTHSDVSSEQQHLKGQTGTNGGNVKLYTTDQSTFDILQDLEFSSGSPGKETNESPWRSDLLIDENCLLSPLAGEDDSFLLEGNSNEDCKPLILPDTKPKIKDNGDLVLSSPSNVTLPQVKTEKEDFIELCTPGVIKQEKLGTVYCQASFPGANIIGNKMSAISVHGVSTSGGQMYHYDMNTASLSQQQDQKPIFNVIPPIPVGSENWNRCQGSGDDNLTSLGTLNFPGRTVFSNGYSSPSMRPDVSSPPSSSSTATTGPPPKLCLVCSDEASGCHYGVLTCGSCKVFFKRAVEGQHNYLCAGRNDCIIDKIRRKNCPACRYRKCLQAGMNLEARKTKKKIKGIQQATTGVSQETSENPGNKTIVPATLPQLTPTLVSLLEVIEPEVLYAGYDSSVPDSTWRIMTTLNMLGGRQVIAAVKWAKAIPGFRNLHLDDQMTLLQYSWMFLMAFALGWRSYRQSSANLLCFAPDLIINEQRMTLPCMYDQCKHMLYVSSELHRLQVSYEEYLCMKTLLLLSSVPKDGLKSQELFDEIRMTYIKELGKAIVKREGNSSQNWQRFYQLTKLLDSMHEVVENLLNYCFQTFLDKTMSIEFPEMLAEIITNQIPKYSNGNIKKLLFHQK
How it was run: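 A HeLa cervical cancer line expressing GR and a glucocorticoid response element-driven beta-lactamase gene is treated with compounds for 18 h; LiveBLAzer B/G FRET substrate is then applied and fluorescence read.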

[16] = molecular target: Glucocorticoid receptor (Homo sapiens) (UniProt P04150); assay: qHTS assay to identify small molecule antagonists of the glucocorticoid receptor (GR) signaling pathway (AID 720692; active = well fitted inhibition curve with a large enough effect in the signal ratio in the repeat runs, not every such curve was filed as active; the % refers to the signal ratio; also: potency is read from the fitted curve at half-maximal effect); conditions: GR-bla HeLa, beta-lactamase FRET ratio, dexamethasone-stimulated, 18 h; series mostly up to 58.5 µM
How it was run: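 GRE-bla HeLa line, dex-stimulated (5 nM final). Compound exposure 18 h, 37 C. Beta-lactamase FRET read after 2 h RT substrate.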

[17] = qHTS assay for small molecule agonists of the p53 signaling pathway - cell viability (AID 651633; calls by dose curve; also: nearly all actives have a fitted effect of over 30% in size; also: potency is read from the fitted curve at half-maximal effect); conditions: p53RE-bla HCT-116 viability, ATP luminescence, 16 h; series mostly up to 83.3 µM
How it was run: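 p53RE-bla cells were treated with compound for 16 hours at 37 C. Cytotoxicity was then measured as CellTiter-Glo luminescence after 30 min at room temperature.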

[18] = qHTS assay for small molecules that induce genotoxicity in human embryonic kidney cells expressing luciferase-tagged ATAD5 - cell viability (AID 651634; calls by dose curve; also: nearly all actives have a fitted effect of over 25% in size; also: potency is read from the fitted curve at half-maximal effect); conditions: HEK293T ATAD5-luc cells viability, CellTiter-Fluor, 15.5 h; series mostly up to 83.3 µM
How it was run: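 Quantitative high-throughput format. HEK293T cells expressing ATAD5 fused to luciferase were plated at 2,000 cells/well and treated 15.5 hr with compound versus DMSO. Viability was determined by fluorescent live-cell protease substrate, 30 min at 37C.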

[19] = qHTS assay to test for compound auto fluorescence at 460 nm (blue) in HepG2 cell free culture (AID 720685); conditions: Cell-free culture medium, blue autofluorescence 405/460 nm; series mostly up to 91.3 µM
How it was run: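 Cell-free plates of MEM plus 10% FBS received 23 nL compound or DMSO vehicle; blue-channel (405/460 nm) intensity scored against triamterene as reference fluorophore.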

Measured: Potency

CCCCCCCCCC(CC)c1ccc(S(=O)(=O)O)cc1 (stereo unspecified)
active: [3] 61.1 µM
inactive and 68.6 µM (active): [2]
not listed: [17] | [18] | [19]
inactive: all other assays above

OCCOCCO
not listed: [3] | [19]
inactive: all other assays above

COP(=O)(NC(C)=O)SC (stereo unspecified)
not listed: [3] | [10] | [14]
inactive: all other assays above

C=CC(Cl)CCl (stereo unspecified)
not listed: [2] | [3]
inactive: all other assays above

CCCCC(C#N)(Cn1cncn1)c1ccc(Cl)cc1 (stereo unspecified)
not listed: [3] | [10]
inactive: all other assays above

CSc1nc(NC(C)C)nc(NC(C)C)n1
not listed: [3] | [10] | [15] | [16]
inactive: all other assays above

ClCC(Cl)CCl
not listed: [10] | [19]
inactive: all other assays above

CCCCSP(=O)(SCCCC)SCCCC
not listed: [2] | [3] | [19]
inactive: all other assays above

Cl
not listed: [1] | [2] | [3] | [10] | [15] | [16] | [17]
inactive: all other assays above

CCOP(=O)(O)OCC (tested in a mixture with another compound)
active: [3] 24.1 µM
inactive and 60.6 µM (active): [17] | [2]
not listed: [10] | [14] | [15] | [16] | [18] | [19]
inactive: all other assays above

[Cl-].[Cl-].[Cl-].[Fe+3]
not listed: [1] | [2] | [3] | [15] | [16] | [17]
inactive: all other assays above

OC(c1ccc(Cl)cc1)(c1cncnc1)c1ccccc1Cl (stereo unspecified)
active: [3] 49.4 µM and 30.6 µM | [16] 49 µM
not listed: [2]
inactive: all other assays above

CC(C)(c1ccccc1)c1ccc(O)c(C(C)(C)c2ccccc2)c1
active: [17] 13.6 µM and 30.6 µM | [18] 60.6 µM | [3] 1.52 µM and 2.43 µM
not listed: [2] | [14] | [15] | [16]
inactive: all other assays above

CCCCCCCCCc1ccc(O)cc1
active: [2] 17.4 µM | [3] 6.18 µM
not listed: [15] | [16] | [17] | [18] | [19]
inactive: all other assays above

C[N+](C)(C)CC(=O)O
not listed: [3] | [15] | [16] | [19]
inactive: all other assays above

CC(C)(O)C(=O)Nc1ccc([N+](=O)[O-])c(C(F)(F)F)c1
active: [3] 15.7 µM and 17.8 µM
not listed: [2] | [10] | [15] | [16] | [19]
inactive: all other assays above

CC(C)Nc1ccc(Nc2ccccc2)cc1
23.7 µM (active) and inactive: [17]
active: [3] 21.1 µM and 60.9 µM and 61.1 µM
not listed: [2] | [16] | [19]
inactive: all other assays above
